The text below walks through data of PubChem BioAssay (Tox21).

Where “and” joins values, the source holds several entries; their conditions need not be identical. Equal entries are not always repeated. Records with an inconclusive call do not appear. Calls of active or inactive are those of the source. The call rests on the fitted dose curve; in most records, active means well fitted curve in the direction sought with a large enough effect in the repeat runs; inconclusive means weak or mixed curves; inactive means no such curve, though single readings can be large; an effect the other way counts as inactive or inconclusive.

The target in assay [1] is Cytochrome P450 2D6 (Homo sapiens) (UniProt P10635). In words: Cytochrome P450 Family 2 Subfamily D Member 6 (CYP2D6) small molecule antagonists: luciferase reporter qHTS assay (AID 1671196). Further: nearly all actives have a fitted effect of over 50% in size. Further: potency means the concentration at half of the fitted maximal effect. As to conditions: P450-Glo CYP2D6 enzyme assay, luciferin luminescence, 1 h; series mostly up to 115 µM. The procedure, abridged:
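CYP2D6 enzyme–substrate mix was held with compound for 10 min at room temperature, then NADPH regeneration solution was added and the reaction ran 1 h at room temperature. Luciferin product was detected by luminescence after 20 min with detection reagent.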
Background: Reporter assays use an easily measured gene product as a stand-in for the process of interest.

Assay [2] concerns the target Cytochrome P450 2C19 (Homo sapiens) (UniProt P33261). Kind of assay: Cytochrome P450 Family 2 Subfamily C Member 19 (CYP2C19) small molecule antagonists: luciferase reporter qHTS assay (AID 1671197). Further: nearly all actives have a fitted effect of over 65% in size. Further: potency means the concentration at half of the fitted maximal effect. The note with it: P450-Glo CYP2C19 enzyme, luciferin luminescence, 1 h; series mostly up to 115 µM. The gist of the method:
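Compounds were tested on CYP2C19 activity via proluciferin conversion to luciferin. The 37C, 1 h reaction followed NADPH addition; detection reagent stopped it.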

For assay [3], the target named is Cytochrome P450 2C9 (Homo sapiens) (UniProt P11712). Kind of assay: Cytochrome P450 Family 2 Subfamily C Member 9 (CYP2C9) small molecule antagonists: luciferase reporter qHTS assay (AID 1671198). Further: nearly all actives have a fitted effect of over 50% in size. Further: potency means the concentration at half of the fitted maximal effect. As to conditions: P450-Glo CYP2C9 enzyme assay, luciferin luminescence; series mostly up to 115 µM. The procedure, abridged: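 P450-Glo proluciferin substrate with CYP2C9 enzyme; 10 min RT preincubation, then NADPH regeneration 1 h at 37C; luciferin detection reagent 20 min RT, luminescence in relative luminescence units.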

Assay [4] addresses Cytochrome P450 1A2 (Homo sapiens) (UniProt P05177). In words: Cytochrome P450 Family 1 Subfamily A Member 2 (CYP1A2) small molecule antagonists: luciferase reporter qHTS assay (AID 1671199). Further: nearly all actives have a fitted effect of over 50% in size. Further: potency means the concentration at half of the fitted maximal effect. As to conditions: P450-Glo CYP1A2 enzyme, luciferin luminescence, 1 h; series mostly up to 115 µM. The procedure, abridged:
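Human CYP1A2 activity measured with a P450-Glo proluciferin substrate; compounds in DMSO preincubated 10 min at room temperature with enzyme-substrate mix, then NADPH regeneration system added for 1 h. Luciferin detection reagent, 20 min, luminescence read.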

In assay [5] the target is Voltage-gated inwardly rectifying potassium channel KCNH2 (Homo sapiens) (UniProt Q12809). Kind of assay: Human Ether-a-go-go-Related Gene (hERG) channel small molecule antagonists: fluorescence cell-based qHTS assay (AID 1671200). Further: nearly all actives have a fitted effect of over 50% in size. Further: potency means the concentration at half of the fitted maximal effect. As to conditions: hERG-U2OS cells, FluxOR thallium flux fluorescence; series mostly up to 76.8 µM. The procedure, abridged: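 Measured: Tl+ flux via fluorescence (480/540 nm) in hERG-expressing U2OS cells after 1 h dye loading at room temperature.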

In assay [6] the target is Cytochrome P450 3A4 (Homo sapiens) (UniProt P08684). Kind of assay: Cytochrome P450 Family 3 Subfamily A Member 4 (CYP3A4) small molecule antagonists: luciferase reporter qHTS assay (AID 1671201). Further: nearly all actives have a fitted effect of over 50% in size. The note with it: P450-Glo CYP3A4 enzyme, luciferin luminescence, 1 h; series mostly up to 115 µM. The gist of the method: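 Setup: enzyme-substrate mix, compound pin transfer, 10 min RT. Reaction: NADPH regeneration solution, 1 h RT. Readout: detection reagent stops turnover, luminescence measured after 20 min, expressed in relative luminescence units.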
Cytochrome P450 3A4 (Homo sapiens), sequence (P08684 whole entry, looked up): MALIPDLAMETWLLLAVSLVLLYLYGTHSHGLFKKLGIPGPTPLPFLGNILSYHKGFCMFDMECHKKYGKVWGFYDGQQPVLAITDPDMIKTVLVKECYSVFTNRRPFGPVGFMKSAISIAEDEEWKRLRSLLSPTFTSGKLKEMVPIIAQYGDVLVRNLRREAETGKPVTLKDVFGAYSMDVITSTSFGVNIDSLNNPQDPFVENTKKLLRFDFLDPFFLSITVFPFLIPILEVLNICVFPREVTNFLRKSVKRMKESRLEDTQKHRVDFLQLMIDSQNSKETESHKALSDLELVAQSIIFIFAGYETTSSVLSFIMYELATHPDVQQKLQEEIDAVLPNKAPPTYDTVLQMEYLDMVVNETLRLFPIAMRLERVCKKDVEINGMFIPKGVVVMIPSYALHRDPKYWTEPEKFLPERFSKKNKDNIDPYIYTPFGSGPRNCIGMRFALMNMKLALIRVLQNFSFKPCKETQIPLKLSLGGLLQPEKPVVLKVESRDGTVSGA

Cytochrome P450 2D6 (Homo sapiens), sequence (P10635 whole entry, looked up): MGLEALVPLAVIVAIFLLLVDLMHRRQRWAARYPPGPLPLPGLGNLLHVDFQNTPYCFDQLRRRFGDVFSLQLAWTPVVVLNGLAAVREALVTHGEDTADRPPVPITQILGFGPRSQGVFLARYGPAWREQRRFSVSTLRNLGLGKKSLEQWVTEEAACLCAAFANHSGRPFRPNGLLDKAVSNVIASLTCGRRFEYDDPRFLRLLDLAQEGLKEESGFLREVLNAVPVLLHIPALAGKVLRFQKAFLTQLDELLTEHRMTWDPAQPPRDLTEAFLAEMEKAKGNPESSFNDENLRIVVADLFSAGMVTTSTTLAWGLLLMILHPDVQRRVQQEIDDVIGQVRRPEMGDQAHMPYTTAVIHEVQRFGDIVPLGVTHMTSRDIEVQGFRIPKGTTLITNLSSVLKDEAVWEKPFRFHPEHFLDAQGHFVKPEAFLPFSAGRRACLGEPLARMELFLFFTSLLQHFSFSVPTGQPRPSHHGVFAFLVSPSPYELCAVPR
Cytochrome P450 1A2 (Homo sapiens), sequence (P05177 whole entry, looked up): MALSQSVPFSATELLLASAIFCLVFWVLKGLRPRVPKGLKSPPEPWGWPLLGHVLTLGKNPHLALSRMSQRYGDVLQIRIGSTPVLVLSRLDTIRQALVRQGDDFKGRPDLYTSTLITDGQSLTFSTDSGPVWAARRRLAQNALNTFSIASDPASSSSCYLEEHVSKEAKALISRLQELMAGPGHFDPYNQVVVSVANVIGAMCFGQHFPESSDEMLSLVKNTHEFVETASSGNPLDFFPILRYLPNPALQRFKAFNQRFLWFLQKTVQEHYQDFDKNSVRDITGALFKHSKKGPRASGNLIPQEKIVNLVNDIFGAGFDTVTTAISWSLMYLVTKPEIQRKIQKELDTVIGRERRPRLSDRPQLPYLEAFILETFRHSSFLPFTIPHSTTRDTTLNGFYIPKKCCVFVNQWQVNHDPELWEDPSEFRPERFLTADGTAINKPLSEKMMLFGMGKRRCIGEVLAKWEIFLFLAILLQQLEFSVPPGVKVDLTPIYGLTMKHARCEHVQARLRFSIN
Cytochrome P450 2C19 (Homo sapiens), sequence (P33261 whole entry, looked up): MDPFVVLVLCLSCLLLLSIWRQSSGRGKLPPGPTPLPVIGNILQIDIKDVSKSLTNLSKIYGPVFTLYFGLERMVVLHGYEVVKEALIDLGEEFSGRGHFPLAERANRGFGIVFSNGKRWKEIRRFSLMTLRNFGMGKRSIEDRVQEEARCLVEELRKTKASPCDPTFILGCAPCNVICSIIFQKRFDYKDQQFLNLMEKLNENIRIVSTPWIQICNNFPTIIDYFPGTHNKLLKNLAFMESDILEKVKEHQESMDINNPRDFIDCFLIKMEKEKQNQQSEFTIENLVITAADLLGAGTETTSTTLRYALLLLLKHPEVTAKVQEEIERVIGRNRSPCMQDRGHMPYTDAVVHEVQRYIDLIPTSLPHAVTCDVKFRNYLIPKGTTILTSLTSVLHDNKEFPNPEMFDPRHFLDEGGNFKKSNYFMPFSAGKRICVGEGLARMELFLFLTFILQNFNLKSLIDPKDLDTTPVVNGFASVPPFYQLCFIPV
Voltage-gated inwardly rectifying potassium channel KCNH2 (Homo sapiens), sequence (Q12809 whole entry, looked up): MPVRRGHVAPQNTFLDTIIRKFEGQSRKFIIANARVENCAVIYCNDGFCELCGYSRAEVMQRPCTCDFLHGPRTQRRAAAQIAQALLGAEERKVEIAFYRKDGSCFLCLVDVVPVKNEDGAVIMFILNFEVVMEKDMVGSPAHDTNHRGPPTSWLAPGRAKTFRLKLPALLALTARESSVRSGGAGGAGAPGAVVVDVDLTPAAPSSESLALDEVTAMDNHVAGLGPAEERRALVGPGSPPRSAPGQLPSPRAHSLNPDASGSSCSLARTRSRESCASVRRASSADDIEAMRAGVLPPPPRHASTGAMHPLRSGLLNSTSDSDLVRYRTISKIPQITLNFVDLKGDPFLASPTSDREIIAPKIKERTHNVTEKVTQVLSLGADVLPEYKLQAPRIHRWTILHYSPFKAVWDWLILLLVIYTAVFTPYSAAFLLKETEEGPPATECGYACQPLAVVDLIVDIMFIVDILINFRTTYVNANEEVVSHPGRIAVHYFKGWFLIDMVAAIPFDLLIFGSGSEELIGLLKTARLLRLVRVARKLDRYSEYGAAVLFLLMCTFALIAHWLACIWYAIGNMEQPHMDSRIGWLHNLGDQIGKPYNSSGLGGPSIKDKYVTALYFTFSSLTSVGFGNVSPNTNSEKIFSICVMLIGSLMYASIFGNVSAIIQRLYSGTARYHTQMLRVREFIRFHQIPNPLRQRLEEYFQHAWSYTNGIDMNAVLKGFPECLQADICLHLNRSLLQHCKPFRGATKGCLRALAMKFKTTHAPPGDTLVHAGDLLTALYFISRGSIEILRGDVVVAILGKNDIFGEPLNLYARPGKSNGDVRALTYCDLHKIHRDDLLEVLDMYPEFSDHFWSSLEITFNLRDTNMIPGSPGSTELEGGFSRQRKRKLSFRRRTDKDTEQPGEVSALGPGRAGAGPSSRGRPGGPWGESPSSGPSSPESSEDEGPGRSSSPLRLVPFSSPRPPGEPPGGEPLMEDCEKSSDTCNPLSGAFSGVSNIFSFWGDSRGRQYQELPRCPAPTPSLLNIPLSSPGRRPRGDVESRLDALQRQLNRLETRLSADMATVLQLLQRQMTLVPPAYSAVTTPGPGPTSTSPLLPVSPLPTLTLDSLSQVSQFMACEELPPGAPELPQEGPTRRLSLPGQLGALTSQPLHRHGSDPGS
Cytochrome P450 2C9 (Homo sapiens), sequence (P11712 whole entry, looked up): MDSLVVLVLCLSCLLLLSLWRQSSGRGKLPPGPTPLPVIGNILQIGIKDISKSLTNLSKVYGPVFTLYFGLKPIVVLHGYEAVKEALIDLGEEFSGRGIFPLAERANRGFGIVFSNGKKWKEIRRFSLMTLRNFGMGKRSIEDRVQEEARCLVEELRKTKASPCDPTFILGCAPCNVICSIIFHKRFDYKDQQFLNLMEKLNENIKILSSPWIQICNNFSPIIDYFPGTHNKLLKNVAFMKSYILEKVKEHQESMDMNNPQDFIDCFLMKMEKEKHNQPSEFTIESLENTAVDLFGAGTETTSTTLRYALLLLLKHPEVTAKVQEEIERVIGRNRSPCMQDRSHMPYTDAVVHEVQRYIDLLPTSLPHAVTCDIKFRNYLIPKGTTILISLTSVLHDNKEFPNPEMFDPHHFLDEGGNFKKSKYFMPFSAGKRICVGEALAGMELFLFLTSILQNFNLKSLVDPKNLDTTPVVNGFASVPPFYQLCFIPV

Turning to `CCCCCCC(O)CCCCCCCCCCC(=O)OC` (configuration not stated), the Potency result in assay [1], in assay [2], in assay [4], in assay [5] and in assay [6] was “inactive” each time. In addition, the Potency in assay [3] is 35.6 µM (active).

As for `COc1cc(NCc2ccc3nc(N)nc(N)c3c2C)cc(OC)c1OC`, the Potency was 13.8 µM (active) in assay [1], 9.77 µM (active) in assay [2], 15.5 µM (active) in assay [3] and 7.76 µM (active) in assay [4]. Also, the Potency result in assay [5] is “inactive”.

With `CO[C@@H]1[C@@H](OC)[C@H](C)[C@@](O)(CC(=O)O)O[C@H]1[C@H](C)[C@H]1O[C@@]2(CC[C@@](C)([C@H]3CC[C@@](C)([C@@H]4O[C@@H]([C@H]5O[C@](C)(O)[C@H](C)C[C@@H]5C)C[C@@H]4OC4C[C@H](OC)[C@@H](OC)[C@H](C)O4)O3)O2)C[C@H](O)[C@H]1C` (some centres not stated), the Potency entry in assay [1], in assay [2], in assay [3], in assay [4] and in assay [5] was “inactive” throughout.

As for `O=S(=O)(Cl)c1c(Cl)cccc1Cl`, the Potency in assay [1] is 25.1 µM (active). In addition, the Potency result in assay [2], in assay [3], in assay [4] and in assay [5] was “inactive” throughout.

As to `COc1ccc2nc(S(=O)Cc3ncc(C)c(OC)c3C)[nH]c2c1` (configuration not stated), the Potency is 5.57 µM (active) and 17.4 µM (active) in assay [1]; 5.57 µM (active) and 11 µM (active) in assay [2]; 31.3 µM (active) and 13.8 µM (active) in assay [3]; 8.83 µM (active) and 15.5 µM (active) in assay [4]. Further, the Potency result in assay [5] is “inactive”.

For `Cc1c[nH]c2ccccc12`, the Potency result in assay [1], in assay [2], in assay [3], in assay [5] and in assay [6] was “inactive” throughout. For the same compound, the Potency in assay [4] is 14.4 µM (active).

With `CC(C)CC(O)CC(C)C`, the Potency entry in assay [1], in assay [2], in assay [3], in assay [4] and in assay [5] was “inactive” each time.

As for `CC(=O)C(C)=O`, the Potency result in assay [1], in assay [2], in assay [3] and in assay [4] was “inactive” in each case.

For the compound `O=C1c2ccccc2C(=O)c2c(O)ccc(O)c21`, the Potency result in assay [1], in assay [2], in assay [3] and in assay [5] was “inactive” each time. In assay [4], the Potency was 3.17 µM (active).

In the case of `CCCCC[C@H](O)/C=C/[C@H]1[C@H](O)CC(=O)[C@@H]1C/C=C\CCCC(=O)O`, the Potency entry in assay [1], in assay [2], in assay [3], in assay [4] and in assay [5] was “inactive” in each case.

On to `O=C(NS(=O)(=O)/C=C/c1ccccc1)c1ccc(F)cc1Cl`, for which the Potency result in assay [1], in assay [2], in assay [4], in assay [5] and in assay [6] was “inactive” throughout. In addition, the Potency in assay [3] is 10 µM (active).

On to `COc1cc(NS(=O)(=O)c2ccc(N)cc2)nc(C)n1`, for which the Potency entry in assay [1], in assay [2], in assay [3], in assay [4], in assay [5] and in assay [6] was “inactive” in each case.

`O=c1[nH][nH]c(=O)c2cc([N+](=O)[O-])ccc12`: the Potency entry in assay [1], in assay [2], in assay [3], in assay [4] and in assay [5] was “inactive” throughout.

Turning to `CC(=O)OCC(C)C`, the Potency result in assay [1], in assay [2], in assay [3], in assay [4] and in assay [5] was “inactive” each time.

Regarding `Nc1cccc2c(N)cccc12`, the Potency in assay [1] is 2.38 µM (active); in assay [2] it was 7.96 µM (active); in assay [3], 9.2 µM (active); in assay [4] it was 3.72 µM (active). Also, the Potency entry in assay [5] is “inactive”.

With `COc1ccc(CCN(C)CCCN2CCc3cc(OC)c(OC)cc3CC2=O)cc1OC`, the Potency entry in assay [1], in assay [2], in assay [3] and in assay [4] was “inactive” in each case.

As for `CC(C)C(O)C(C)(C)CO` (configuration not stated), the Potency in assay [1] was 32.7 µM (active); in assay [2], 41.2 µM (active); in assay [3] it was 65.3 µM (active); in assay [4], 65.3 µM (active). Further, in assay [5], the Potency result is “inactive”.

As to `CSSc1ccoc1C`, the Potency entry in assay [1], in assay [2], in assay [3], in assay [4], in assay [5] and in assay [6] was “inactive” each time.

For the compound `Cc1ccc2c(c1)CCCN2`, the Potency in assay [1] was 28.3 µM (active); in assay [2], 39.9 µM (active); in assay [3], 39.9 µM (active); in assay [4], 3.17 µM (active). Further, the Potency entry in assay [5] and in assay [6] was “inactive” each time.

`CSCC[C@H](NC(=O)[C@H](Cc1c[nH]c2ccccc12)NC(=O)CCNC(=O)OC(C)(C)C)C(=O)N[C@@H](CC(=O)O)C(=O)N[C@@H](Cc1ccccc1)C(N)=O`: the Potency result in assay [1], in assay [2], in assay [3], in assay [4] and in assay [5] was “inactive” throughout.

With `O=C(O)CO`, the Potency entry in assay [1], in assay [2], in assay [3], in assay [4], in assay [5] and in assay [6] was “inactive” throughout.

On to `O=C(O)c1cccc(C[C@@H]2COc3ccc(OCc4nc5cc(F)ccc5s4)cc3[C@@H]2O)c1`, for which the Potency result in assay [1], in assay [2], in assay [5] and in assay [6] was “inactive” each time. The results for the Potency in assay [3] and in assay [4] were 40 µM (active) and 31.8 µM (active), respectively.

As for `CCCCCCCCCCCCCC(=O)OCC(O)CO` (configuration not stated), the Potency result in assay [1] and in assay [5] was “inactive” each time. For the same compound, the figures for the Potency in assay [2], in assay [3] and in assay [4] were 35.6 µM (active), 22.4 µM (active) and 22.4 µM (active), respectively.

As to `Nc1ccc(S(=O)(=O)NCc2ccccc2)cc1`, the Potency result in assay [1], in assay [3] and in assay [4] was “inactive” each time. Moreover, in assay [2], the Potency is 2.19 µM (active).

Regarding `CC(C)N(C)C`, the Potency entry in assay [1], in assay [2], in assay [3], in assay [4], in assay [5] and in assay [6] was “inactive” each time.

`O=[N+]([O-])C1(Br)COCOC1`: the Potency entry in assay [1] is “inactive”. The Potency was 15.9 µM (active) in assay [2], 7.1 µM (active) in assay [3], 15.9 µM (active) in assay [4] and 54.9 µM (active) in assay [5].

As for `Cc1cc([N+](=O)[O-])ccc1N`, the Potency is 31.3 µM (active) in assay [1], 35.1 µM (active) in assay [2], 39.4 µM (active) in assay [3] and 3.51 µM (active) in assay [4]. The Potency result in assay [5] and in assay [6] was “inactive” each time.
